Shown are actives, neighbours in structure and some others; about 4% of the full set was active somewhere.
Mtb betalactam: beta-lactam sensitization of Mtb H37Rv. inhibition, % at 25 µM. M. tuberculosis H37Rv growth with meropenem, percent inhibition. AID 434955. actives 0.27% (n = 330,000); call rule not given here;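 note: growth measured after seven days incubation then overnight dye step; 0% = bacteria only wells and 100% = bacteria with antibiotic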
Rv3671c protease: inhibitors of M. tuberculosis serine protease Rv3671c; AID 2606; actives 0.048% (n = 320,000); inhibition, % at 5.96 µM; P9WHR9; in the data active = inhibition above about 38%;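 note: extracellular domain of Rv3671c used as enzyme; 0% = enzyme with DMSO and 100% = no enzyme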
FBA Mtb inh: Mtb fructose-bisphosphate aldolase inhibition. purified M. tuberculosis FBA, fluorescence read-out. inhibition, % at 1 µM. actives 2.3% (n = 360,000). AID 588726;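 note: 0% = vehicle and 100% = reference inhibitor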
Target sequence (P9WQA3 whole entry, looked up): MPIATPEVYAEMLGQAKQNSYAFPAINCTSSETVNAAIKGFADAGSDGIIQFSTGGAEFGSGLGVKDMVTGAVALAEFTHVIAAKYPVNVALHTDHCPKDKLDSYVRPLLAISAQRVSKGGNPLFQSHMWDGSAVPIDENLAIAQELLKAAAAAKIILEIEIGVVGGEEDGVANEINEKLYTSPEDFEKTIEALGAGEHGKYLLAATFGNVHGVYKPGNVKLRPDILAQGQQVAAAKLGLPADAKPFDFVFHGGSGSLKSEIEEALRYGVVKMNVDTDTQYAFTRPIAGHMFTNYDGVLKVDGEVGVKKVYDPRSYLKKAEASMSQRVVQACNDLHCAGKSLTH
RecA splice inh: inhibitors of M. tuberculosis RecA intein splicing; actives 0.75% (n = 290,000); inhibition, % (test concentration not listed); P9WHJ3; AID 2221; cell-free RecA intein splicing, fluorescence; in the data active = inhibition above about 30%; inconclusive = no clear call, values can overlap the other calls;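 note: 0% = vehicle wells and 100% = reference inhibitor control wells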
Mtb UGM inh: Mtb UDP-galactopyranose mutase inhibition; purified UGM, fluorescence polarization probe displacement; P9WIQ1; actives 0.06% (n = 320,000); inhibition, % at 10 µM; in the data active = inhibition above about 10%, passing the limit was not always enough; inconclusive = no clear call, values can overlap the other calls
GDH-TPI counter-1: counter-screen for M. tuberculosis FBA inhibitors: GDH-TPI coupled enzymes; inhibition, % at 4.8 µM; GDH-TPI coupled enzyme counterscreen, NADH absorbance; actives 1.2% (n = 360,000); AID 588335; in the data active = inhibition above about 30%;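 note: 0% = DMSO wells and 100% = wells lacking the enzyme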
Mtb FBA inh conf: confirmation of M. tuberculosis fructose-bisphosphate aldolase inhibitors; shares compounds with FBA Mtb inh; purified M. tuberculosis FBA, fluorescence read-out; inhibition, % at 1 µM; actives 78% (n = 5,600);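 note: 0% = vehicle wells and 100% = reference inhibitor wells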
GDH-TPI counter-2: GDH-TPI inhibition counter-screen for FBA inhibitors; shares compounds with FBA Mtb inh; GDH-TPI coupled enzyme counterscreen, fluorescence; inhibition, % at 1 µM; actives 81% (n = 5,600); in the data active = inhibition above about 10%
Starred values were filed as active, the others as inactive; i = inactive; ? = inconclusive; . = no result given; + = active, no number. Cut-off read from the data, not from the text of the source, unless noted: active = inhibition above about 27%; inactive = the rest.

SMILES	Mtb betalactam	Rv3671c protease	FBA Mtb inh	RecA splice inh	Mtb UGM inh	GDH-TPI counter-1	Mtb FBA inh conf	GDH-TPI counter-2
O=C(CCCN1C(=O)c2cccc3cccc(c23)C1=O)NCc1cccnc1	-11.1	3.6	34.6*	0.6	0.7	1.9	+	+
C[C@@H]1CN([C@H](C)CO)C(=O)CCCn2nncc2CO[C@H]1CN(C)C(=O)c1ccccc1	.	.	-3.3	.	.	-11.3	.	.
COc1ccc2oc(=O)c(C(=O)n3ccc(C)n3)cc2c1	1.6	0.0	39.8*	.	3.6	16.5	77.8*	54.1*
Cc1ccc(NC(=O)NNS(=O)(=O)c2ccc(Br)cc2)cc1	0.6	-12.1	3.2	-2.0	3.4	0.8	.	.
COc1cc(C(=O)N(Cc2cccnc2)Cc2cc3cc4c(cc3[nH]c2=O)OCCO4)cc(OC)c1OC	-0.7	-6.9	28.1*	-11.6	1.8	17.4	110.3*	87.2*
COc1ccc(CN2CCNC(=O)C2CC(=O)NCc2csc(C)n2)c(F)c1 (stereo not given)	-7.7	-6.2	3.5	1.1	-0.8	-0.9	.	.
Cc1ccc(NC(=O)c2ccc(S(=O)(=O)N(C)c3ccccc3)cc2)cc1S(=O)(=O)N1CCOCC1	.	.	0.7	.	.	4.2	.	.
Cc1cccc2c(N)c3c(nc12)N(C)CC3	-3.4	-3.6	30.6*	-2.8	0.7	-4.3	77.2*	45.0*
COc1ccc2c(c1)oc(=O)c1ccccc12	-1.4	-1.9	87.6*	-0.6	-0.6	4.9	40.8*	31.0*
COc1cc(NC(=O)CSc2nnc(-c3ccncc3)o2)cc(OC)c1OC	-6.4	-2.4	5.1	4.0	-1.9	1.0	.	.
COc1ccc(-c2nc(C#N)c(N3CC(C)OC(C)C3)o2)cc1OC (stereo not given)	0.2	1.4	61.5*	1.0	0.8	5.7	97.9*	85.2*
Cc1nc(-c2ccc(NC(=O)/C=C\C(=O)O)cc2)cs1	-2.0	-6.5	3.3	-1.6	0.9	-3.2	.	.
O=C(NN=Cc1cc(Cl)ccc1[N+](=O)[O-])c1ccco1	.	.	1.3	.	.	8.6	.	.
COc1ccc(-c2cc(C(F)F)n3ncc(C(=O)NCC4CCCO4)c3n2)cc1 (stereo not given)	16.0	-1.7	29.3*	-22.7	4.0	26.3	96.4*	75.8*
O=C(CN1CCN(c2ccccc2O)CC1)Nc1ccnn1C1CCCC1	0.6	4.6	0.4	.	0.4	2.2	.	.
Cc1cccc(N2CN=c3s/c(=C\c4ccncc4)c(=O)n3C2)c1	.	.	1.5	3.1	.	7.3	.	.
COc1ccc(-c2cc(C(F)(F)F)nc(SCC(=O)NCCCN3CCOCC3)n2)cc1	4.1	-5.6	34.3*	-4.8	-4.7	10.8	110.8*	84.1*
CCCCC(=O)Nc1cc2nn(-c3ccc(OC)cc3)nc2cc1C	3.7	-6.6	27.4*	2.2	0.8	-0.8	150.7*	121.2*
C[C@@H]1COC(=O)[C@H](Cc2ccc(F)cc2)CC/C=C\C[C@@H](CC(=O)NCCO)C(=O)N1	0.2	1.6	1.4	.	-0.1	-6.7	.	.
CCC(CO)NC(=O)C1C=C2c3cccc4[nH]cc(c34)CC2N(C)C1 (stereo not given)	-2.4	-1.2	82.9*	20.7	1.6	9.8	+	+
Cc1cccc2nc(-c3cccnc3)c(NCCC(C)C)n12	-10.2	-10.6	28.9*	4.1	0.0	4.4	+	+
Cc1ccc(C(=O)O/N=C(\N)c2ccccn2)cc1	6.6	-9.8	2.1	-3.0	-0.2	-4.6	.	.
O=C1CCNc2cc3ccccc3cc21	11.7	5.8	23.3	-31.1	1.8	6.4	.	.
CC(=O)Nc1ccc(S(=O)(=O)Nc2nc3cc4c(cc3nc2Cl)OCCO4)cc1	10.6	7.3	62.3*	-38.6	2.7	23.7	76.3*	70.7*
O=C1c2cccc3cccc(c23)C(=O)N1CCO	.	.	51.3*	.	.	33.0*	158.2*	162.4*
SMILES	Mtb betalactam	Rv3671c protease	FBA Mtb inh	RecA splice inh	Mtb UGM inh	GDH-TPI counter-1	Mtb FBA inh conf	GDH-TPI counter-2
Cc1ccc(-c2cc(-c3ccccc3)cc(-c3ccccc3)[n+]2-c2ccc(C(=O)O)cc2)cc1	-3.0	6.8	28.8*	-0.8	-1.4	26.3	49.4*	45.8*
CCCN(CCC)Cc1cc(=O)oc2cc(OC)ccc12	.	.	51.0*	.	.	.	4.3	-1.1
CCOC(=O)N1CCC(N2CCCC(C(=O)c3ccc4cc(OC)ccc4c3)C2)CC1 (stereo not given)	98.7	3.8	106.6*	4.3	1.3	3.1	115.7*	91.2*
Cc1cc(C)cc(Oc2coc3c(CN(C)C)c(O)ccc3c2=O)c1	-7.1	-3.2	91.9*	-3.8	-0.4	22.2	77.3*	67.5*
CCn1c(SC)nnc1-c1ccc(S(=O)(=O)N2CCCCC2)cc1	0.8	-1.3	28.3*	-2.9	-2.0	9.9	42.1*	34.4*
COc1ccc(Cc2ccccc2C(=O)O)cc1	.	.	0.5	.	.	-2.6	.	.
COc1ccc(C(=O)Nc2ccc(F)cc2F)cc1OC	-1.6	13.0	-0.1	0.8	-1.7	-1.6	.	.
COCCn1c(SCC(=O)Nc2ccc3c(c2)OCCO3)nnc1-c1ccncc1	-7.4	0.7	-1.9	.	4.7	6.8	.	.
CCCc1cc(=O)oc2c(C)c(OCc3nn[nH]n3)ccc12	-12.2	4.9	50.2*	-0.7	-2.2	14.2	3.1	-1.0
O=C(Cn1c(=O)cnc2ccccc21)NC1CCC(O)CC1 (stereo not given)	-8.0	-9.2	-0.1	-2.6	0.3	4.1	.	.
COc1ccc2nc(-c3ccccc3)[nH]c(=O)c2c1	.	.	-0.6	.	.	21.9	.	.
COC(=O)c1cccc(CC2(C)C(=O)Nc3ccc(OC(F)(F)F)cc32)c1 (stereo not given)	.	.	0.7	.	.	5.3	.	.
CCOC(=O)C(C)Sc1nc(-c2ccco2)cc(C(F)(F)F)c1C#N (stereo not given)	23.2	-5.4	29.1*	9.4	-1.8	2.8	123.9*	95.0*
COc1ccc(CCn2c(=N)c(C(=O)NC3CCCCC3)cc3c(=O)n4ccccc4nc32)cc1	20.0	-4.6	3.3	-1.9	-1.0	7.8	.	.
Cc1c(OCc2ccc(C(=O)O)o2)ccc2c3c(c(=O)oc12)CCC3	1.7	2.7	71.9*	-1.3	?	12.4	27.7*	24.7*
CC(C)N=Cc1c(O)[nH]c2ccccc12	-9.0	0.8	-1.6	-3.3	-1.4	16.2	.	.
Cc1cc(C(=O)OCC(=O)c2cccs2)ccc1[N+](=O)[O-]	.	.	-2.6	.	.	13.1	.	.
Nc1c2ccccc2nc2ccccc12	72.4	-6.6	63.4*	i	-2.5	5.8	72.5*	47.7*
Cc1cc(OCC(=O)NC2CC(C)(C)NC(C)(C)C2)c2c(C)cc(=O)oc2c1	-2.0	-0.4	94.0*	5.8	0.5	3.0	132.1*	114.1*
